# Source: PubChem
# Shown are actives, neighbours in structure and some others; about 18% of the full set was active somewhere.
# TDP1 block: qHTS Assay for Inhibitors of Tyrosyl-DNA Phosphodiesterase (TDP1) | Tyrosyl-DNA phosphodiesterase 1 (Homo sapiens), Q9NUW8 | recombinant TDP1, AlphaScreen DNA substrate cleavage | AID 485290, 2010 | hit rate 0.28% among 350,000 | Potency, µM (titrated, usually from 130 µM), without a hit: at the highest dose activity change, negative = inhibition, most hits filed as inhibitors; also: potency is read from the fitted curve at half-maximal effect; % is scaled to controls: 0 for no effect and ±100 for the full control effect; nearly all actives have a fitted effect of over 40% in size
# Target sequence (Q9NUW8 whole entry, looked up): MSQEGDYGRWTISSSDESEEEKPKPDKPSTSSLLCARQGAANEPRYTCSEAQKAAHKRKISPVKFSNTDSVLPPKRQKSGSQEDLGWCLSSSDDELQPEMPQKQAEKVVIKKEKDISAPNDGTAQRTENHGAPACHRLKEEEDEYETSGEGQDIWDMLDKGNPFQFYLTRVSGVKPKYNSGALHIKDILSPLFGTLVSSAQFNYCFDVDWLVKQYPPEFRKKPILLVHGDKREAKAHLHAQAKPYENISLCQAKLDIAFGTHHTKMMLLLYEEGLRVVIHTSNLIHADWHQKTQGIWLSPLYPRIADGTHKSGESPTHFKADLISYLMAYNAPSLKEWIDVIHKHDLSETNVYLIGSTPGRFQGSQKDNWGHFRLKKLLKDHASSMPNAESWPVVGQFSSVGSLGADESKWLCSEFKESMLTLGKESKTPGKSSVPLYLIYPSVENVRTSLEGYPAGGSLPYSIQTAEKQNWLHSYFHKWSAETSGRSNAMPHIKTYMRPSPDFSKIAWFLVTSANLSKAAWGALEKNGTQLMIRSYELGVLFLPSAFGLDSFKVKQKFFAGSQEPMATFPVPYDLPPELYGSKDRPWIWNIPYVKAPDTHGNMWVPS
#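 E. coli-derived human Tdp1, 1 nM final. Cpd preinc 15 min RT; substrate 15 nM final, 5 min RT; AS bead mix 10 ug/ml final, 10 min RT. Signal loss = tyrosine-FITC cleavage. No-enzyme wells = max signal.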
# TGFb SMAD3 inh: qHTS for Inhibitors of TGF-b; HepG2 CAGA-GFP TGF-b/SMAD3 reporter, GFP fluorescence, 18 h; TGF-beta stimulated, 500 pg/mL final; Potency, µM (top dose mostly 46.1 µM), for inactives: at the highest dose activity, negative = inhibition, most hits filed as inhibitors; hit rate 1.2% among 410,000; also: potency is read from the fitted curve at half-maximal effect; % is scaled to controls: 0 for no effect and ±100 for the full control effect; nearly all actives have a fitted effect of over 65% in size
#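 Inhibition of TGF-beta-driven CAGA-GFP reporter expression in HEPG2 cells is measured by cellular GFP fluorescence after 18 h stimulation with 500 pg/mL recombinant TGF-beta in 1% FBS medium at 37 degrees C.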
# TDP1 cell noCPT: qHTS for Inhibitors of human tyrosyl-DNA phosphodiesterase 1 (TDP1): qHTS in cells in absence of CPT | hit rate 15% among 420,000 | AID 686978, 2013 | Potency, µM (doses to about 46.2 µM), without a hit: at the top dose activity change, negative = growth inhibition, most hits filed as inhibitors | DT40 Tdp1-/- hTDP1 cells, no CPT, ATP luminescence, 48 h; also: potency is read from the fitted curve at half-maximal effect; % is scaled to controls: 0 for no effect and ±100 for the full control effect; nearly all actives have a fitted effect of over 55% in size
#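 Chicken DT40 Tdp1-/- cells complemented with human TDP1, screened without camptothecin (DMSO vehicle only), 400 cells/well. Compounds pin-transferred, cells incubated at 37 °C for at least 48 hr. Growth read as ATP-dependent luminescence (CellTiter-Glo, 30 min at RT).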
# IL-1B inflam inh: qHTS for Inhibitors of Inflammasome Signaling: IL-1-beta AlphaLISA Primary Screen; activity change, % at 57.5 µM; THP-1 LPS/ATP IL-1B secretion, AlphaLISA, 16 h; stronger effect = lower value; hit rate 4.7% among 360,000; in the data active = activity change below about -50%; inconclusive = mostly about -30% to -49%; also: % is scaled to controls: 0 for no effect and ±100 for the full control effect
#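 Secreted IL-1B measured by AlphaLISA bead assay after 16 h compound exposure of THP-1 cells; compounds (final up to 57.5 uM) added 1 h before LPS (250 ng/mL) and ATP (1.25 mM) stimulation; lower signal means less secretion.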
# HepG2 viability: qHTS for Inhibitors of TGF-b: Cytotox Counterscreen | hit rate 0.76% among 410,000 | HepG2 CAGA-GFP viability, ATP luminescence, 18 h | Potency, µM (doses to about 46.1 µM), without a hit: at the highest dose activity change, negative = cytotoxicity, usual class: cytotoxic; also: potency is read from the fitted curve at half-maximal effect
#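 CellTiter-Glo luminescence gave cytotoxicity after 18 hours at 37 degrees C. The cells were HepG2 CAGA-GFP in 1% FBS DMEM, stimulated with 500 pg/mL TGF-beta after compound addition. %Activity was normalised to no-cell wells (complete cell-killing) and DMSO (no toxicity), and curves were fitted and classified.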
# DT40 TDP1 CPT: qHTS for Inhibitors of human tyrosyl-DNA phosphodiesterase 1 (TDP1): qHTS in cells in presence of CPT; hit rate 12% among 420,000; Potency, µM (top dose mostly 46.2 µM), for inactives: top-dose activity change, negative = growth inhibition, actives largely listed as inhibitors; chicken DT40 Tdp1-/-;hTDP1 cells + 20 nM CPT, ATP luminescence, 48 h; AID 686979, 2013; also: potency is read from the fitted curve at half-maximal effect; % is scaled to controls: 0 for no effect and ±100 for the full control effect; nearly all actives have a fitted effect of over 55% in size
#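 Cell growth measured by CellTiter-Glo luminescence after a minimum 48 h, 37 C compound exposure with 20 nM CPT in Tdp1-knockout DT40 cells stably expressing hTDP1, seeded 400/well; qHTS titration format.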
# The depositor's hits bear a star; ? = inconclusive; . = no result shown; ! = not active in a repeat; [ ] = remark or other dose. Unless noted, calls follow the shape of the dose curve; as a rule, active = well fitted curve in the direction sought with a large enough effect; inconclusive = small, poorly fitted or top-dose-only effect, or another doubt; inactive = no such curve, though single readings can be large; an effect the other way counts as inactive or inconclusive.
SMILES,TDP1 block,TGFb SMAD3 inh,TDP1 cell noCPT,IL-1B inflam inh,HepG2 viability,DT40 TDP1 CPT
c1coc(CNc2c3c(nc4ccccc24)CCC3)c1,4%,?,23µM*,-74*,3%,16µM*
COc1cc(CN(CCN(C)C)Cc2ccccc2)ccc1OCc1ccccc1,.,0%,23µM*,-63*,-49%,?
Cc1ccc(C(=O)N(Cc2nc(-c3ccc(C)cc3)no2)C(C)C)cc1,1%,15%,16µM*,33,2%,?
O=C(CN1CCCc2ccccc21)NCCc1ccc(F)cc1,3%,-20%,?,-14,-2%,2%
COc1cc(NC(=S)NCc2ccc(S(N)(=O)=O)cc2)c(OC)cc1Cl,1%,-4%,?,-11,-19%,-18%
O=C(Oc1c(-c2ccccc2)c(=O)n2c3c(cccc13)CC2)c1ccco1,-4%,-20%,?,5,-8%,0%
Cc1cc(NC(=O)CCc2nc3cccnc3n2-c2ccccc2)ccc1Br,1%,-9%,?,.,-35%,?
Cc1ccc(NC(=O)c2cc(C(C)(C)C)nn2Cc2ccccc2)cc1,0%,?,29µM*,-81*,-2%,?
CC(C(=O)Nc1ccc(S(=O)(=O)N2CCCC2)cc1)N(C)CC(=O)Nc1cccc(F)c1 (centres undefined),0%,-8%,?,0,-16%,?
CC(C(=O)Nc1ccc(F)cc1Cl)N1CCN(S(=O)(=O)c2cccs2)CC1 (centres undefined),1%,-17%,?,?,-7%,?
COc1cc(CNC(=O)Nc2nc(C(N)CCc3ccccc3)cs2)cc(OC)c1OC (centres undefined),.,?,?,-54*,-88%,?
COc1ccc(N2CCN(C(=O)CCCn3c(=O)[nH]c4ccsc4c3=O)CC2)cc1,4%,31%,-13%,-2,23%,-22%
Cc1cc(C)c(NS(=O)(=O)c2ccc(-c3cnc(C4CC4)o3)cc2)c(C)c1,1%,1.4µM*,0.018µM*,.,-67%,0.58µM*
NS(=O)(=O)c1ccc(NC(=O)CN2C(=O)COc3ccc(Cl)cc32)cc1,-1%,1%,-13%,.,-12%,-14%
Cc1cc(C(=O)N2CCCC(CO)(Cc3ccc(F)cc3F)C2)nn1C (centres undefined),.,-5%,?,8,-20%,?
COc1cccc(NC(=O)Cn2c(=O)n(CCCCC(=O)NCc3ccccc3Cl)c(=O)c3ccccc32)c1,5%,-17%,18µM*,.,-14%,?
COc1ccccc1CNc1nc2cc(-c3ccccc3C)sc2c(=O)n1C,.,-29%,23µM*,-22,-8%,?
COc1cccc(CNC(=O)c2ccc(-c3nc(CS(=O)c4ccccc4)c(C)o3)cc2)c1 (centres undefined),3%,?,16µM*,.,1%,?
CC(C)Cn1c(=O)c2c(nc3n2CCCN3CCc2ccccc2)n(C)c1=O,3%,32%,15µM*,?,-5%,16µM*
CSc1nnc2c3ccccc3n(CCc3ccccc3)c2n1,2%,-1%,16µM*,0,-18%,7.3µM*
COc1ccc(N(C(=O)c2snc(C(N)=O)c2N)C(C(=O)NC2CCCC2)c2ccc(F)cc2)c(OC)c1 (centres undefined),0%[0.0935 µM],-12%,?,8,-1%,-28%
CC(C)c1[nH]nc2c1C(C1C=CCCC1)C(C#N)=C(N)O2 (centres undefined),9%,?,13µM*,-88*,-22%,16µM*
CCCCC(O)(c1ccc(OC)cc1)C(CN1CCOCC1)c1ccccc1 (centres undefined),.,0%,23µM*,?,-2%,18µM*
CCCCSc1nc2sc3c(c2c(=O)n1-c1ccccc1)CCN(C)C3,.,-22%,7.3µM*,-8,-24%,9.2µM*
COC(=O)[C@@]12C[C@@H](CC(=O)NCCCN3CCCC3=O)C(=O)N(CCc3ccc(OC)c(OC)c3)C1=CCC(C)(C)C2,.,.,5%,-9,.,-17%
SMILES,TDP1 block,TGFb SMAD3 inh,TDP1 cell noCPT,IL-1B inflam inh,HepG2 viability,DT40 TDP1 CPT
Cc1cc(C(F)F)n2nc(C(=O)Nc3cccc(C(F)(F)F)c3)nc2n1,2%,14%,-5%,-11,-11%,8%
Cc1occc1C(=O)O/N=C(\N)c1ccc(Cl)cc1,3%,0%,-22%,-15,-6%,-3%
C1CCC(N=C(NC23CC4CC(CC(C4)C2)C3)N2CCOCC2)CC1,6%,.,.,.,.,.
COc1cc(/C=N/NC(N)=S)ccc1OC(=O)c1ccc(C)cc1,11%,-4%,-18%,44,-16%,-20%
CCOC(=O)CN1C(=O)C(O)(CC(=O)c2cc(OC)ccc2OC)c2ccccc21 (centres undefined),.,1%,?,.,0%,?
COc1cccc(NC(=S)NC(Cc2ccccc2)c2ccccc2)c1 (centres undefined),.,22µM*,16µM*,-7,-24%,?
N#C/C(=C(/O)COc1ccc(Cl)cc1)c1nc2ccccc2s1,4%,4%,9.2µM*,19,-2%,?
CCOc1ccccc1NC(c1nnc(-c2ccccc2)o1)c1ccc(F)cc1Cl (centres undefined),-2%,0%,21µM*,.,-12%,?
Cc1cc(C)cc(OCCOCCn2c(-c3ccc(Cl)cc3)nc3ccccc3c2=O)c1,.,8%,-29%,.,-35%,?
CCOC(=O)c1cccc(NC(=O)CCn2cccc2)c1,0%,21%,-26%,-15,-6%,-11%
COc1ccc2oc(=O)c(-c3csc(Nc4ccc(O)cc4)n3)cc2c1,0%,?,5.8µM*,-91*,-34%,3.3µM*
O=C(NCCc1ccc(Cl)cc1)c1cnc2sc(N3CCCC3)nn2c1=O,-1%,-4%,4.1µM*,.,-9%,6.5µM*
C[C@@]12CCC[C@H]1[C@@H]1CC[C@H]3C[C@@H](O)CC[C@]3(C)[C@H]1CC2,.,.,12%,.,.,-6%
O=C(c1ccc(Br)o1)N1CCc2ccccc21,-6%,.,.,.,.,.
